Bioassay records as filed in PubChem BioAssay.
ELG1 genotox: inducers of genotoxicity in HEK293T ELG1-luciferase cells; HEK293T ELG1-luciferase reporter, luminescence, 16 h; Potency, µM (titrated, usually from 46 µM), without a hit: at the highest dose activity change, positive = activation, actives largely listed as activators; actives 1.3% (n = 330,000); AID 504466; note: % of control where 0% means no effect; nearly all actives have a fitted effect of over 60% in size
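Quantitative HTS format in 1536-well plates. HEK293T ELG1-luciferase reporter cells receive test compound and are incubated 16 hr at 37 °C, 5% CO2; ONE-Glo added, 30 min room temperature, then luminescence read.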
NPC1 prom act: NPC1 promoter activation; Potency, µM (highest dose often 9.22 µM), without a hit: top-dose activation, usual class: activators; AID 485313; Huh7 NPC1 promoter luciferase reporter, 24 h; actives 2.4% (n = 320,000); note: % of control where 0% means no effect; nearly all actives have a fitted effect of over 60% in size
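NPC1 promoter–luciferase Huh7 cells; 24 h compound; luminescence.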
SMN2 splice up: increases expression of the SMN2 splice variant; HEK293 SMN2-luciferase splicing reporter, luminescence, 30-36 h; Potency, µM (highest dose often 46.1 µM), for inactives: at the top dose activity change, positive = activation, actives largely listed as activators; actives 2.8% (n = 210,000); AID 1458; note: % of control where 0% means no effect; nearly all actives have a fitted effect of over 55% in size
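HEK293 cells carry an SMN2 […]–luciferase reporter in which exon 7 inclusion puts luciferase in frame. Cells were plated 10-12 h before compound addition, then incubated 30-36 h at 37C. ONE-Glo luminescence was read; sodium butyrate at 4.5 mM final served as control.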
Rab9 promoter act: activators of Rab9 promoter | Huh7 Rab9 promoter-luciferase reporter, luminescence, 24 h | Potency, µM (titrated, usually from 9.22 µM), without a hit: top-dose activation, negative = inhibition, usual class: activators | actives 2.8% (n = 320,000); note: % of control where 0% means no effect; nearly all actives have a fitted effect of over 60% in size
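Cell-based reporter: Huh7 stable for Rab9 promoter-driven luciferase, plated in reduced-serum medium with 10% FBS at 1500 cells/well, compound-treated 24 h at 37 °C, luminescence read after 10 min reagent.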
FLuc counter: inhibits or activates purified firefly luciferase, miR-21 counter-screen; P08659; purified FLuc, Km substrates, luminescence inhibition; Potency, µM (series often up to 57.5 µM), without a hit: at the highest dose activity change, negative = inhibition, actives largely listed as inhibitors; actives 6.9% (n = 360,000);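 note: plate controls were vehicle for no effect and reference inhibitor for full effect; nearly all actives have a fitted effect of over 55% in size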
Target sequence (P08659 whole entry, looked up): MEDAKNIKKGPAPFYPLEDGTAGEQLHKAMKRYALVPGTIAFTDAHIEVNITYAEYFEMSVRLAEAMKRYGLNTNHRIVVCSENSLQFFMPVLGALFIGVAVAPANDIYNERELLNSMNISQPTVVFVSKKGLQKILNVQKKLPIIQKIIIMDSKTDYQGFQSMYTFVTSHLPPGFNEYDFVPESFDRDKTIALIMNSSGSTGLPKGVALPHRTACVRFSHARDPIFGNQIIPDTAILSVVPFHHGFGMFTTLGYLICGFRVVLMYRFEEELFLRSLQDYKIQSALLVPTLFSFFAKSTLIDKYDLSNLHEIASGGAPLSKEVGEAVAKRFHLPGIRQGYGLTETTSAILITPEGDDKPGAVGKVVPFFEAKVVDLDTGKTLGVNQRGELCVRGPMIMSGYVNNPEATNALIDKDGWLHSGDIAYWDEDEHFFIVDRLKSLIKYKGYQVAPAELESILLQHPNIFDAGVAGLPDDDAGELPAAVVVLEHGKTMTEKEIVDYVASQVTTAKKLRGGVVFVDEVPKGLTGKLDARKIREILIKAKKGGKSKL
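Purified P. pyralis luciferase (10nM final) with 10uM D-luciferin and 10uM ATP (Km levels) in 50mM Tris acetate pH 7.5, 10mM Mg acetate, 0.01% Tween-20, 0.05% BSA; qHTS 6-point titration, ~60 µM downward; luminescence read.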
Numbers without * were called inactive; ? = inconclusive; / = no result given; [ ] = remark or other dose. Rows were chosen to be rich in hits. Some 7.4% of all compounds tested hit in one or more screens of this group. Calls come from the whole dose curve; as a rule, active = well fitted curve in the direction sought with a large enough effect; inconclusive = small, poorly fitted or top-dose-only effect, or another doubt; inactive = no such curve, though single readings can be large; an effect the other way counts as inactive or inconclusive. Potency is the fitted concentration of half-maximal effect.

SMILES	ELG1 genotox	NPC1 prom act	SMN2 splice up	Rab9 promoter act	FLuc counter
CCC(CC)C(=O)Nc1cc(-c2cn3cccnc3n2)ccc1OC	/	/	/	/	-9%
COc1ccc(C)c2sc(=NC(=O)c3ccccc3)n(C)c12	6.5µM*	?	11µM*	2.8µM*	2.1µM*
[N-]=[N+]=N[C@@H]1[C@H](O)[C@H](CO)O[C@@H]1n1cnc2c(N)ncnc21	/	/	-8%[9.22 µM]	/	/
Cc1ccc(-c2noc(-c3cc(-c4ccc(F)cc4)n[nH]3)n2)cc1	/	/	/	/	-10%
O=C(CCc1cn(Cc2ccc(F)cc2)c2ccccc12)NCCc1ccc(Cl)cc1	/	/	/	/	1%
Cc1ccc2nc(/C(C#N)=C\c3ccc(N4CCOCC4)o3)[nH]c2c1	?	2.2µM*	4µM*	1.8µM*	0.43µM*
O=C(NC(=S)NNC(=O)c1ccccc1O)c1ccccc1	7%	-2%	/	10%	24µM*
Cc1cccc(NC(=O)c2ccccc2-c2ccccc2)c1	-2%	-7%	-4%	-8%	1%
CC(=O)Nc1nc2cc(N)ccc2s1	6%	11%	/	15%	0%
N#Cc1ccc(C(=O)NC2CCCCCCC2)cc1	?	1.8µM*	/	1.4µM*	21µM*
CC(=O)c1ccc(N2CCN(C(=O)c3cc4ccc5cccnc5c4[nH]3)CC2)cc1	/	/	/	/	-17%
COc1cccc(C(=O)COc2cccc(NC(=O)c3ccco3)c2)c1	-2%	0%	/	-3%	27µM*
CC(C)Oc1ccccc1/C=N/NC(=O)c1ccccc1Cl	0%	26%	/	0%	?
Cc1oc2ncn(CC(C)C)c(=O)c2c1C(=O)NCCCN(Cc1ccccc1)C(C)C	/	/	/	/	-6%
Cc1nc(NC(=O)c2ccco2)sc1C(=O)O	4%	1%	/	0%	11µM*
CCc1nnc(NC(=O)CSc2n[nH]c(-c3ccccc3O)n2)s1	0%	1%	/	-7%	17µM*
COc1ccc2c(c1)C(=O)[C@@H](OC(=O)Nc1ccc(C)c(Br)c1)[C@H](c1ccc(OC)c(Br)c1)O2	/	/	-12%	/	/
COC(=O)C1C(O)CC[C@H]2CN3CCc4c([nH]c5ccccc45)C3C[C@H]12 (stereo not given in full)	/	/	1%	/	/
O=C(O/N=C/c1ccc2c(c1)OCO2)c1ccccc1Cl	2%	5%	3%	5%	0.95µM*
COc1cc(OC)c(NC(=O)CCCn2nc(C)c3sc4ccccc4c3c2=O)cc1Cl	/	/	/	/	13µM*
Cc1ccc(Sc2cc(C)nc(-c3ccccn3)n2)cc1	6%	21%	/	5%	17µM*
Cc1ccc(S(=O)(=O)N/N=C/c2cc([N+](=O)[O-])ccc2O)cc1[N+](=O)[O-]	10%	-3%	-20%	2%	13µM*
COc1ccc(CSc2nnc(SCc3ccc([N+](=O)[O-])cc3)s2)cc1	1%	2%	-21%	-2%	-2%
Cc1ccc(C(=O)n2nc(C)c(S(=O)(=O)N3CCOCC3)c2C)cc1	/	/	/	/	-2%
Cc1cc(C)c(NC(=O)CSc2nccn2Cc2ccco2)c(C)c1	/	/	/	/	17µM*
SMILES	ELG1 genotox	NPC1 prom act	SMN2 splice up	Rab9 promoter act	FLuc counter
O=C(CCc1nc2ccccc2s1)c1ccccc1	13%	28%	24%	?	15µM*
O=C1C=CC2=C3c4cc(O)c(O)cc4C[C@@]3(O)COC2=C1	/	/	-20%	/	/
O=C1/C(=C/c2ccc(C(=O)O)cc2)CCC/C1=C\c1ccc(C(=O)O)cc1	2%	-1%	18%	0%	3%
COc1ccc(NC(=O)Cn2cc(S(=O)(=O)c3ccccc3)c(=O)c3cc(C)ccc32)cc1Cl	/	/	9%	/	-6%
Cc1ccc(C(=O)N(Cc2nnc(-c3ccc(Cl)cc3)o2)C2CC2)o1	1%	1%	/	-5%	-26%
c1ccc(CCCc2nc(-c3ccccn3)no2)cc1	?	2.8µM*	20µM*	2.2µM*	17µM*
O=C(Nc1ccc(-c2n[nH]c(=S)o2)cc1)c1ccccc1Cl	11%	19%	/	22%	11µM*
CC(C)(C)c1ccc(C(=O)NCCCNC(=O)c2cccnc2)cc1	21%	25%	/	?	17µM*
COc1ccc(/C=N/Nc2nc(-c3cccnc3)nc3ccccc23)cc1OC	4%	5%	/	7%	2.1µM*
COc1ccc(C(=O)NCc2ccc(-c3nc4ccccc4s3)cc2)cc1OC	16µM*	16%	-21%	?	1.3µM*
C=CCn1c(SCC(=O)Nc2ccc(-c3nc4ccc(C)cc4s3)cc2)nnc1-c1ccccc1	?	?	0.79µM*	0.5µM*	2.4µM*
COc1ccc(CCNC(=O)CS(=O)Cc2nc(-c3ccc(C)cc3)oc2C)c(OC)c1 (stereo not given)	/	/	/	/	-17%
Oc1ccc(N=C/C=C/c2ccc(Br)cc2)cc1-c1nc2ccccc2s1	?	3.2µM*	-1%[1.84 µM]	?	7.6µM*
COCCN(C(=O)c1ccccc1OC)c1nnc(C)s1	-1%	-2%	-10%	-4%	-1%
Cc1c(C(=O)Nc2c(F)cccc2F)sc2ncn(Cc3ccccc3F)c(=O)c12	/	/	/	/	-3%
CCOc1ccc(NC(=O)c2ccc(-c3nc(COc4ccccc4)c(C)o3)cc2)cc1	/	/	/	/	-5%
O=C1NC(=O)c2cc([N+](=O)[O-])ccc21	/	/	-7%	/	/
COc1cc(/C=C2\SC(=S)N(Nc3ccccc3)C2=O)ccc1O	?	-3%	4%[1.84 µM]	20%	5.4µM*
O=c1oc2cc(O)ccc2c2ccccc12	16%	1%	-12%	-2%	-5%
Cc1ccc(CCNC(=O)c2ccc(CNS(=O)(=O)c3ccc(F)cc3)cc2)cc1	/	/	/	/	-3%
O=C(CCN1C(=O)/C(=C/c2ccc(F)cc2)SC1=S)Nc1cc([N+](=O)[O-])ccc1O	-4%	0%	/	6%	12µM*
O=S(=O)(c1ccc(Cl)cc1)c1nnn2c1nc(NCc1cccs1)c1sccc12	/	/	/	/	1%
O=C(O)c1cc(-c2ccc(/C=N/N3C(=O)C4C5C=CC(CC5)C4C3=O)o2)ccc1Cl (stereo not given)	3%	1%	/	1%	19µM*
CCCC(=O)N1CCN(c2nc3ccc(Cl)cc3s2)CC1	?	?	/	?	12µM*
COc1ccc(OCc2cc(C(=O)N3CCCC(CO)C3)no2)c2ccccc12 (stereo not given)	?	4µM*	/	4µM*	8.5µM*
O=C(NCc1ccco1)c1cc2c(s1)CCCCC2	12µM*	4µM*	14µM*	1.6µM*	13µM*
Cc1ccc(C(=O)NCC(=O)NCCCc2ccccc2)s1	0%	1%	/	0%	3%
COc1ccc(C(=O)Nn2c(SCC(=O)NCc3ccco3)nc3ccccc3c2=O)cc1	?	0.32µM*	?	0.089µM*	0.21µM*
Clc1ccccc1OCc1nnc(-c2ccccc2)o1	?	2.5µM*	16µM*	3.5µM*	11µM*
COc1ccc(-c2nc3scc(CCNS(=O)(=O)c4c(C)noc4C)n3n2)cc1OC	/	/	/	/	-12%
